Assay [1] is described as follows: BSK_CASM3C_SRB: Viability Assessment in the BioMAP Diversity Plus: CASM3C Assay (AID 2283050).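 Note: total protein by SRB staining as cytotoxicity measure in parallel cultures.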 The settings on record: primary human coronary artery smooth muscle cells.
Read-out in assay [2]: Tissue Factor, F3 (gene 2152)
Kind of assay: BSK_CASM3C_TissueFactor: BioMAP Diversity Plus: CASM3C Assay for Tissue Factor Biomarker Activity (AID 2283052).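 Note: cell surface tissue factor protein level read by ELISA.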 The settings on record: primary human coronary artery smooth muscle cells; actives raise or lower the signal.

Read-out in assay [3]: Interferon-gamma inducible Protein 10 (IP10), CXCL10 (gene 3627)
Briefly: BSK_hDFCGF_IP10: BioMAP Diversity Plus: hDFCGF Assay for Interferon-gamma inducible Protein 10 (IP10) Biomarker Activity (AID 2283053). The settings on record: primary human foreskin fibroblasts; actives raise or lower the signal. In short, it runs like this: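 ELISA read-out of IP-10 (CXCL10) from primary human skin fibroblasts, 24 h after compound addition. Gain or loss of signal versus DMSO baseline, bidirectional curve fitting.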

Read-out in assay [4]: Epidermal growth factor receptor (EGFR), EGFR (gene 1956)
Kind of assay: BSK_hDFCGF_EGFR: BioMAP Diversity Plus: hDFCGF Assay for Epidermal growth factor receptor (EGFR) Biomarker Activity (AID 2283057). The settings on record: primary human foreskin fibroblasts; actives raise or lower the signal. In short, it runs like this:
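ELISA readout of EGFR on human dermal fibroblasts (primary foreskin cells), 24 h post-dosing; bidirectional curve fit vs DMSO baseline, gain or loss of signal scored.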

Read-out in assay [5]: Interleukin-8 (IL8), CXCL8 (gene 3576)
Briefly: BSK_hDFCGF_IL8: BioMAP Diversity Plus: hDFCGF Assay for Interleukin-8 (IL8) Biomarker Activity (AID 2283058). The settings on record: primary human foreskin fibroblasts; actives raise or lower the signal. In short, it runs like this:
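Fibroblast monolayers (human foreskin, hDFCGF) received test chemical for 24 h before ELISA detection of IL-8; either increases or decreases relative to DMSO count as activity.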

Assay [6] can be described thus: BSK_hDFCGF_Proliferation: Cell Proliferation Assessment in the BioMAP Diversity Plus: hDFCGF Assay (AID 2283059).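 Note: curves fitted for both rise and fall of signal versus DMSO baseline.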 The settings on record: primary human foreskin fibroblasts. In short, it runs like this:
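This proliferation readout used SRB total-protein staining of human foreskin fibroblasts […], normalized to DMSO with bidirectional curve fitting.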

The nature of assay [7]: BSK_hDFCGF_SRB: Viability Assessment in the BioMAP Diversity Plus: hDFCGF Assay (AID 2283061).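 Note: cells exposed to compound for 24 h before the read.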 The settings on record: primary human foreskin fibroblasts. In short, it runs like this: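 SRB-based viability read on primary human skin fibroblasts at 24 h: TCA fixation, 0.1% dye, 560 nm. Gain or loss of signal is fitted against the DMSO negative control.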
Read-out in assay [8]: TIMP metallopeptidase inhibitor 1 (TIMP1), TIMP1 (gene 7076)
Kind of assay: BSK_hDFCGF_TIMP1: BioMAP Diversity Plus: hDFCGF Assay for TIMP metallopeptidase inhibitor 1 (TIMP1) Biomarker Activity (AID 2283062). The settings on record: primary human foreskin fibroblasts; actives raise or lower the signal. In short, it runs like this: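 Bidirectional curve fitting against DMSO baseline yielded this endpoint, based on ELISA detection of TIMP-1 in primary human foreskin fibroblasts exposed to compound for 24 h.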

Read-out in assay [9]: Matrix Metallopeptidase 1 (MMP1), MMP1 (gene 4312)
Briefly: BSK_hDFCGF_MMP1: BioMAP Diversity Plus: hDFCGF Assay for Matrix Metallopeptidase 1 (MMP1) Biomarker Activity (AID 2283064). The settings on record: primary human foreskin fibroblasts; actives raise or lower the signal. In short, it runs like this:
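ELISA read-out of MMP1 from human foreskin fibroblasts (primary skin cells), 24 h post-dose. Gain or loss of signal was fitted bidirectionally versus DMSO negative control; cytotoxicity was checked by SRB in parallel cultures.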

Read-out in assay [10]: Vascular cell adhesion molecule 1 (VCAM1), VCAM1 (gene 7412)
Kind of assay: BSK_hDFCGF_VCAM1: BioMAP Diversity Plus: hDFCGF Assay for Vascular cell adhesion molecule 1 (VCAM1) Biomarker Activity (AID 2283065).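 For AC50: VCAM-1 protein level quantified by ELISA after 24 h chemical exposure.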 The settings on record: primary human foreskin fibroblasts; actives raise or lower the signal. In short, it runs like this: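 Measured after 24 h chemical treatment of primary human skin fibroblasts, VCAM-1 was detected by ELISA and concentration-response analysed in both directions versus DMSO vehicle.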

Read-out in assay [11]: Interferon-gamma inducible Protein 10 (IP10), CXCL10 (gene 3627)
Briefly: BSK_KF3CT_IP10: BioMAP Diversity Plus: KF3CT Assay for Interferon-gamma inducible Protein 10 (IP10) Biomarker Activity (AID 2283068). The settings on record: primary human keratinocytes with fibroblasts; actives raise or lower the signal. In short, it runs like this:
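Signal is secreted/surface IP-10 by ELISA in a human primary skin co-culture of keratinocytes and foreskin fibroblasts, taken 24 h post-dosing; DMSO served as negative control.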

Read-out in assay [12]: Transforming growth factor beta 1 (TGFb1), TGFB1 (gene 7040)
Kind of assay: BSK_KF3CT_TGFb1: BioMAP Diversity Plus: KF3CT Assay for Transforming growth factor beta 1 (TGFb1) Biomarker Activity (AID 2283072). The settings on record: primary human keratinocytes with fibroblasts; actives raise or lower the signal. In short, it runs like this: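 Read-out: ELISA for TGF-b1 in keratinocyte/foreskin fibroblast human skin co-culture, 24 h after dosing; bidirectional curve fit vs DMSO baseline; gain or loss of signal scored.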

Read-out in assay [13]: urokinase plasminogen activator (uPA), PLAU (gene 5328)
Kind of assay: BSK_KF3CT_uPA: BioMAP Diversity Plus: KF3CT Assay for urokinase plasminogen activator (uPA) Biomarker Activity (AID 2283075). The settings on record: primary human keratinocytes with fibroblasts; actives raise or lower the signal. In short, it runs like this: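 Skin co-culture (keratinocytes + foreskin fibroblasts), human primary; 24 h post-dose; uPA by ELISA; gain/loss fit vs DMSO baseline.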

Read-out in assay [14]: CD40, CD40 (gene 958)
Kind of assay: BSK_LPS_CD40: BioMAP Diversity Plus: LPS Assay for CD40 Biomarker Activity (AID 2283076). The settings on record: primary human HUVEC with PBMC; actives raise or lower the signal. In short, it runs like this:
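Using a multiplexed primary human co-culture (umbilical vein endothelium plus PBMC), CD40 was read by ELISA 24 h after dosing, with cytotoxicity tracked by sulforhodamine B staining of parallel cultures and activity fitted bidirectionally versus DMSO.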

Read-out in assay [15]: E-selectin (Homo sapiens) (UniProt P16581)
Kind of assay: BSK_LPS_Eselectin: BioMAP Diversity Plus: LPS Assay for Eselectin Biomarker Activity (AID 2283077). The settings on record: primary human HUVEC with PBMC; actives raise or lower the signal. In short, it runs like this:
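Dose chemical onto LPS-driven HUVEC/PBMC co-culture; after 24 h, run ELISA for E-selectin; fit up- and down-going responses relative to DMSO control.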

Read-out in assay [16]: Interleukin-8 (IL8), CXCL8 (gene 3576)
Kind of assay: BSK_LPS_IL8: BioMAP Diversity Plus: LPS Assay for Interleukin-8 (IL8) Biomarker Activity (AID 2283078). The settings on record: primary human HUVEC with PBMC; actives raise or lower the signal. In short, it runs like this: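 In this LPS system, chemical-treated human umbilical vein endothelium/PBMC co-cultures were harvested at 24 h for IL-8 ELISA.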

A short description of assay [17]: BSK_LPS_SRB: Viability Assessment in the BioMAP Diversity Plus: LPS Assay (AID 2283079).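 Note: total protein by sulforhodamine B absorbance as a cytotoxicity measure; measured one day after compound addition; fitted in both directions against DMSO so loss or gain of signal counts.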 The settings on record: primary human HUVEC with PBMC. In short, it runs like this:
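Cytotoxicity endpoint in human endothelial–PBMC co-culture: 24 h exposure, then SRB (0.1%) staining, 560 nm read.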

Read-out in assay [18]: Interleukin-1 alpha (IL1a), IL1A (gene 3552)
Kind of assay: BSK_LPS_IL1a: BioMAP Diversity Plus: LPS Assay for Interleukin-1 alpha (IL1a) Biomarker Activity (AID 2283080). The settings on record: primary human HUVEC with PBMC; actives raise or lower the signal. In short, it runs like this: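 Primary human HUVEC and PBMC co-culture stimulated with LPS is dosed and harvested at 24 h. Both increases and decreases in ELISA-measured IL-1a are scored relative to DMSO.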

Read-out in assay [19]: Monocyte Chemoattractant Protein-1 (MCP1), CCL2 (gene 6347)
Briefly: BSK_LPS_MCP1: BioMAP Diversity Plus: LPS Assay for Monocyte Chemoattractant Protein-1 (MCP1) Biomarker Activity (AID 2283081).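 For AC50: secreted MCP-1 protein quantified by ELISA in culture supernatant.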 The settings on record: primary human HUVEC with PBMC; actives raise or lower the signal. In short, it runs like this:
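Values derive from bidirectional fitting against DMSO of ELISA-measured MCP-1 in a human primary endothelial and mononuclear cell co-culture, 24 h after chemical addition under LPS activation.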

Assay [20] is described as follows: BSK_LPS_PGE2: BioMAP Diversity Plus: LPS Assay for Prostaglandin E2 (PGE2) Biomarker Activity (AID 2283082). The settings on record: primary human HUVEC with PBMC; actives raise or lower the signal. In short, it runs like this: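 ELISA read-out of PGE2 from human umbilical vein endothelial cells co-cultured with peripheral blood mononuclear cells under LPS, 24 h post-dose. Gain or loss of signal scored relative to DMSO baseline.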

Active and inactive are the calls of the source. Rule for the calls: active = hit-call score of the fitted dose curve at least 0.9, where 1 is the maximum; inactive = score below 0.9.

Chain of E-selectin (Homo sapiens) (P16581 whole entry, looked up): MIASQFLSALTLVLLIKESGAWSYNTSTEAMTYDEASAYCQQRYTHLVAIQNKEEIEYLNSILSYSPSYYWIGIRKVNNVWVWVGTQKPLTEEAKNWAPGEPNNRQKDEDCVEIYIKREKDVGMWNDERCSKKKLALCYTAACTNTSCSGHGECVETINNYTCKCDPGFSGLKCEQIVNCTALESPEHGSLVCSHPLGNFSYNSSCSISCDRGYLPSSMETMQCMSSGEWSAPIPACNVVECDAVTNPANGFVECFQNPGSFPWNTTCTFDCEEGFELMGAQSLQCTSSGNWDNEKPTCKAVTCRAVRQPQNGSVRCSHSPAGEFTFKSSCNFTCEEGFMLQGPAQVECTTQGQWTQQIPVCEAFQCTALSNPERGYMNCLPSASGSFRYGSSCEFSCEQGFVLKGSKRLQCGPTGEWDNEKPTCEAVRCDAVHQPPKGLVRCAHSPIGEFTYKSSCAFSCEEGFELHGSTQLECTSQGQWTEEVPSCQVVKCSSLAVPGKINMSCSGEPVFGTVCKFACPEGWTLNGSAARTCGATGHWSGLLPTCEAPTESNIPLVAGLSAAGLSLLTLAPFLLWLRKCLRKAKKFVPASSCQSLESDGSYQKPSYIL

Take `O=c1c2ccccc2c(=O)c2c1cc(Cl)c1[nH]c3c([nH]c12)c(Cl)cc1c(=O)c2ccccc2c(=O)c13`: the result in [1], in assay [2], in assay [4], in assay [5], in [6] and in [7] was inactive. Moreover, the result in [8], in [9], in assay [11], in assay [12], in [13] and in assay [14] was inactive. The outcome in assay [15], in assay [16], in assay [17], in assay [18], in assay [19] and in assay [20] was inactive. Further, the figures for the half-maximal activity concentration (AC50) in [3] and in [10] were 29 µM (active) and 14.4 µM (active), respectively.
Regarding `O=S(=O)(c1ccccc1)c1ccccc1`, the outcome in [1], in assay [2], in assay [3], in assay [4], in [5] and in [6] was inactive. The outcome in assay [7], in assay [8], in assay [9], in [10], in [11] and in assay [12] was inactive. For the same compound, the result in assay [13], in assay [14], in assay [15], in assay [16], in assay [17] and in assay [18] was inactive. Moreover, the result in assay [19] and in assay [20] was inactive.
Consider `C=CC(=O)OCC(CC)CCCC` (stereo not given), for which the AC50 (usually the midpoint of the concentration-response curve, whichever way the signal moves) in assay [1] is 31.7 µM (active); in [3], 27.6 µM (active); in [6] it was 30.3 µM (active); in assay [7], 32.2 µM (active); in [8] it was 27.5 µM (active); in assay [9], 30.4 µM (active). In addition, the AC50 in assay [10] is 16 µM (active); in assay [12], 0.164 µM (active); in assay [13], 0.016 µM (active); in [19] it was 0.016 µM (active). The outcome in [2], in assay [4], in [5], in assay [11], in assay [14] and in assay [15] was inactive. For the same compound, the outcome in assay [16], in assay [17], in [18] and in [20] was inactive.
Regarding `CC(C)CCCCCCCOC(=O)c1ccccc1C(=O)OCCCCCCCC(C)C`, the outcome in assay [1], in assay [2], in [3], in [4], in assay [5] and in assay [6] was inactive. Besides, the outcome in assay [7], in assay [8], in [9], in [10], in assay [11] and in assay [12] was inactive. Also, the outcome in [13], in [14], in assay [15], in assay [16], in assay [17] and in assay [18] was inactive. Also, the result in assay [19] and in assay [20] was inactive.
In the case of `CC(C)(C)C(O)C(Oc1ccc(-c2ccccc2)cc1)n1cncn1` (stereo not given), the concentration at half-maximal activity (AC50) in assay [1] was 30.5 µM (active); in assay [2] it was 14.4 µM (active); in [12], 20 µM (active). Also, the result in assay [3], in assay [4], in [5], in assay [6], in assay [7] and in [8] was inactive. For the same compound, the outcome in [9], in assay [10], in assay [11], in assay [13], in assay [14] and in assay [15] was inactive. In addition, the result in assay [16], in [17], in [18], in assay [19] and in [20] was inactive.
As to `Nc1ccc(-c2ccc(N)c(N)c2)cc1N`, the result in assay [1], in assay [3], in assay [4], in assay [5], in [6] and in assay [7] was inactive. Also, the result in assay [8], in assay [9], in [11], in assay [13], in assay [14] and in [15] was inactive. Also, the outcome in [16], in assay [17], in [18], in assay [19] and in [20] was inactive. Moreover, the concentration at half-maximal activity (AC50) is 11.3 µM (active) in [2], 11.7 µM (active) in assay [10] and 26.6 µM (active) in assay [12].
